Experiment: COS7 lysate on small-molecule microarray, probe aHis, 635 nm (AID 1123);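 also: z-score combines 667nm fluorescence intensity with signal-to-noise per printed compound spot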
Details: COS7 cell lysate, fluorescence, higher = more signal

**Q.** For CCCNC(=O)OC[C@H]1O[C@H](CCON=CC[C@@H]2C=C[C@H](OC(C)=O)[C@@H](COC(C)=O)O2)C=C[C@@H]1Oc1ccc(OC)cc1, which composite z-score is on record?
**A.** The composite z-score was 0.0884.

**Q.** For O[C@@H](Cc1ccccc1)[C@H]1C2C=CCCC(c3ccccc3)=C2CN1Cc1cccc(Cl)c1 (stereo partly specified), which composite z-score is on record?
**A.** The composite z-score was 0.981.

**Q.** Which composite z-score does the source give for CCCC[C@@H]1C[C@H]1[C@@H](NS(=O)(=O)c1cccc2cccnc12)c1ccc(-c2ccccc2)cc1 here?
**A.** The composite z-score was 0.92.

**Q.** Which composite z-score does the source give for O=C1C2=CC[C@H]3C(=O)N(Cc4ccc5c(c4)OCO5)C(=O)[C@H]3[C@H]2[C@H](O)[C@@H]2O[C@H]12 here?
**A.** Its composite z-score is -0.142.

**Q.** With CCOC(=O)[C@H](CC(C)C)NC(=O)CCC1CC(OC(=O)NCCc2ccc(F)cc2)CC2(CCCC(COC(=O)NCc3ccccc3)O2)O1 (stereo partly specified) as the compound, how does the composite z-score read?
**A.** Its composite z-score is 1.27.

**Q.** For CCCNC(=O)[C@@H]1c2ccccc2C(=O)N(Cc2ccccc2Cl)[C@H]1c1ccc(CO)cc1, which composite z-score is on record?
**A.** The composite z-score was 1.86.

**Q.** For CO[C@@H]1COC(=O)CC=C[C@@H](C)COC(=O)[C@H](COCc2ccccc2)NC(=O)CC=C[C@H]1C, which composite z-score is on record?
**A.** Its composite z-score is -0.843.

**Q.** For C=COC[C@H]1CN2[C@@H](CC[C@@H](C)[C@@H]2c2ccc(Br)cc2)C(=O)O1, which composite z-score is on record?
**A.** The composite z-score was 0.807.

**Q.** For COC(=O)[C@H](C)NC(=O)CCC1CC(OC(=O)NCCc2ccc(F)cc2)CC2(CCCC(COC(=O)NCCc3ccc(Cl)cc3)O2)O1 (stereo partly specified), which composite z-score is on record?
**A.** Its composite z-score is 0.925.

**Q.** Which composite z-score does the source give for COCCCNC(=O)[C@@]1(Sc2ccc(C)cc2)CC(=O)N(Cc2ccccc2)[C@@H]1c1ccc(CO)cc1I here?
**A.** The composite z-score was 0.987.

**Q.** Which composite z-score does the source give for Cc1ccc(S(=O)(=O)N[C@@H]2COC(=O)[C@H](C)COC(=O)CC=C[C@H]2C)cc1 here?
**A.** The composite z-score was -0.32.

**Q.** Which composite z-score does the source give for C=CC[C@]1(C(=O)NCc2ccccc2)N=C(c2ccc(OCCCO)cc2)O[C@H]1c1ccccc1 here?
**A.** The composite z-score was 2.65.

**Q.** With CCOc1ccc(N2C(=O)/C(=C/C=C/c3ccccc3OC)S(=O)(=O)C2c2cccc([N+](=O)[O-])c2)cc1 (stereo unspecified) as the compound, how does the composite z-score read?
**A.** Its composite z-score is 0.13.

**Q.** Which composite z-score does the source give for CO[C@H]([C@@H](C)[C@H](OC)c1ccccc1)[C@H](C)[C@@H](OC)[C@H](C)C(C)=O here?
**A.** The composite z-score was -0.74.

**Q.** Which composite z-score does the source give for CC(=O)O[C@H]1C2=C(C(=O)[C@@H]3O[C@@H]31)[C@H]1C(C)O[C@@H]2[C@@]23C(=O)[C@@H]4O[C@@H]4[C@@H](O)C2=CO[C@H](C)[C@@H]13 (stereo partly specified) here?
**A.** Its composite z-score is -0.519.

**Q.** Which composite z-score does the source give for CC(C)=NOCc1ccc(-c2cc(-c3ccccc3)no2)cc1 here?
**A.** The composite z-score was -0.676.

**Q.** With C=CCC(OC(C)=O)[C@@H]1[C@@H](N(Cc2cc3ccccc3o2)C(=O)Cc2ccc(F)cc2)c2cc(OCCCO)ccc2N1C(=O)Cc1ccc(OC)cc1 (stereo partly specified) as the compound, how does the composite z-score read?
**A.** The composite z-score was -0.372.

**Q.** For CCN1C(=O)[C@H]2[C@H]3[C@H](O)C=CC(=O)[C@@H]3CC[C@H]2C1=O, which composite z-score is on record?
**A.** Its composite z-score is -0.177.

**Q.** With CC(C)OC(=O)C=C1C[C@@H](c2ccc(C#N)cc2)O[C@@H](c2ccc(C#N)cc2)O1 as the compound, how does the composite z-score read?
**A.** Its composite z-score is 3.07.

**Q.** For NC(=O)NCC#Cc1ccc2c(c1)[C@]1(C(=O)N2)[C@H](c2ccc(O)cc2)N2[C@H](c3ccccc3)[C@H](c3ccccc3)OC(=O)[C@H]2[C@@H]1C(=O)N1CCCCCCC1, which composite z-score is on record?
**A.** Its composite z-score is 0.594.

**Q.** Which composite z-score does the source give for Cc1cc2c(nc1C)CCCN2CC(O)CN1CCN(C)CC1 (stereo unspecified) here?
**A.** The composite z-score was 0.387.

**Q.** Which composite z-score does the source give for C[C@@H]1C=CCC(=O)OC[C@H](C)C(=O)N[C@@H](C)C(=O)OC1 here?
**A.** The composite z-score was -0.466.

**Q.** For COc1ccc([Si](C)(C)[C@@H]2[C@@H](CCO)O[C@]3(C(=O)N(Cc4ccc(NC(C)=O)cc4)c4ccccc43)[C@H]2C)cc1, which composite z-score is on record?
**A.** The composite z-score was 1.08.

**Q.** For COc1ccc([Si](C)(C)[C@H]2[C@H](CC(=O)N3CCC[C@H]3CO)O[C@@]3(C(=O)N(Cc4cccc(N5C(=O)COc6ccccc65)c4)c4ccccc43)[C@@H]2C)cc1, which composite z-score is on record?
**A.** The composite z-score was 2.38.

**Q.** With C[C@@H](c1ccccc1)N1C(=O)[C@H]2[C@H]3[C@H](O)C=CC(=O)[C@@H]3CC[C@H]2C1=O as the compound, how does the composite z-score read?
**A.** The composite z-score was -0.263.

**Q.** Which composite z-score does the source give for C=C(COC)/C(=C/C[C@H](OC(=O)c1ccncc1)c1ccc(CO)o1)c1cc(C(=O)OC)ccc1OC here?
**A.** Its composite z-score is 1.17.

**Q.** Which composite z-score does the source give for COC(=O)CC=C[C@H](C)[C@H](CO)NS(=O)(=O)c1ccc(C)cc1 here?
**A.** The composite z-score was -0.0961.

**Q.** For C#CCCCON=C1C[C@@H](O)[C@@H](O)[C@@H]2[C@@H]3C(=O)N(c4cccc(Oc5ccccc5)c4)C(=O)[C@@H]3CC[C@@H]12, which composite z-score is on record?
**A.** The composite z-score was 1.77.

**Q.** Which composite z-score does the source give for CC(C)(C)OC(=O)CC[C@]1(C(N)=O)COC(c2ccc(OCCCO)cc2)=N1 here?
**A.** Its composite z-score is 2.97.

**Q.** With CC[C@@H](c1ccccc1)n1c(=O)n2n(c1=O)[C@H]1[C@H](O)[C@@H]3O[C@@H]3C(=NOCC=C(C)CCC=C(C)C)[C@H]1CC2 as the compound, how does the composite z-score read?
**A.** Its composite z-score is 0.689.

**Q.** For COc1ccc(O[C@H]2C=C[C@@H](c3ccccc3)O[C@@H]2COC(=O)CCC(C)=NOC(C)CN2CCCCc3nc(C)c(C)cc32)cc1 (stereo partly specified), which composite z-score is on record?
**A.** The composite z-score was 0.121.

— PubChem BioAssay
